Test results from PMC12136788.
In all, about 24,000 sequences were measured (“enrichment r”: median about 0.99, highest 2% from about 3.7 on). This is one part of a sample in which the highest values are shown more often than they occur.

T1: UNK ZnF1-3 (human, UniProt Q9C0B0 31-174)
T1 sequence: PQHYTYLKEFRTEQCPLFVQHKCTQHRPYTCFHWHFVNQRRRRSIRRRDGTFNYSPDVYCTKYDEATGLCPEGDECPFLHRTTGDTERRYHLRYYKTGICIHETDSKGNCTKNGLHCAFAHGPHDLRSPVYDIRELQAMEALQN

B1: chr1:129704038:129704039:+_ENSMUSG00000026349_ENSMUST00000027587|mus_mus|FALSE|FALSE (ssRNA)
RNA: GGGAGUUCUACAGUCCGACGAUCAGGCCAAAGCUGCCCUCCAAGUGUCGGUUGGCCUGCAUUAAUUACAGCUGUGCCUGCACACUUGUCUCAACAUCAAGUACUGAGGGAAAACGGGAAUGCACUCUGCCUCUGGUCAGUACACAACAGAGGAUUGAGCAUCA
B2: chr10:110404880:110404881:-_ENSMUSG00000035798_ENSMUST00000041723|mus_hu|motif|central (ssRNA)
RNA: GGGAGUUCUACAGUCCGACGAUCGUUUUUGUGAUACUUGUCACCAAGGUUAACUGAAACAUUGAAUGUUAAAAGCAAUCGGGUUGGAUCCACACUAUGUGUUCUAUAUGCUGCCCACAUUAAAGGCGUCAUUCCAUUCUGAUCCAACAGAGGAUUGAGCAUCA
B3: 23688267_23688387_1410_3pUTR_ENSMUSG00000048439_ENSMUST00000049887|mouse|control|control (ssRNA)
RNA: GGGAGUUCUACAGUCCGACGAUCUGAAUUUGUGGUGUUCUGCUGCUCAGCUUCCCAGACUGUAGGCAUGCAGGACAUGCCUGGCUAAGGCAUUCUUUCUGUAUUUAAACCUGACCUUUAUACAGUCAGAAGCUCGACCGGUGGCAACAGAGGAUUGAGCAUCA
B4: chr2:228221723:228221724:+_ENSG00000168958_ENST00000354503|hu_mus|FALSE|FALSE (ssRNA)
RNA: GGGAGUUCUACAGUCCGACGAUCGACCAUUUCUCUUUUAGCACGCUCUUUAUUCUCCUCUUCCAGAAGUUGGAGACGUCUAUUUAAUUUGAUUAUCUGACGUCUUAAUGAAGCUGCAUCUACCACAGUCAUGUCAUCUGAAGCCAACAGAGGAUUGAGCAUCA
B5: 60766941_60767061_3855_CDS_ENSG00000011028_ENST00000303375|human|control|control (ssRNA)
RNA: GGGAGUUCUACAGUCCGACGAUCGAAGGCCUGGGUGUAGGGGUCGGGCACGUAGGCCAGGCUGGCAUUGCGGCUCUCACACAGCAGGAGGGCAUCGUGCCAGCGCAGCGGCUUCUGAAGCAGCCGGAAGGUGCCGUUGAGGUACAACAGAGGAUUGAGCAUCA
B6: chr3:196311055:196311056:+_ENSG00000174013_ENST00000440469|hu_hu|FALSE|FALSE (ssRNA)
RNA: GGGAGUUCUACAGUCCGACGAUCGACCUUUGGAAGUCCUCUAAAAGCAACCCCCAGGAACUCAUAUCCACGUUCAAAAGCUAAAGUCUUAUCUUCCAUGUCCAAGAUGACUCGAAUUCUUUCUCCUAUCUGAUAUUUUGGUGCCAACAGAGGAUUGAGCAUCA
B7: chr2:140009677:140009678:+_ENSMUSG00000027384_ENSMUST00000044825|mus_mus|FALSE|FALSE (ssRNA)
RNA: GGGAGUUCUACAGUCCGACGAUCGCUGCUAACCACCAGGUCAAACGUGUUUUCUUGGAAGGGAAGGAAUUCUUCAUCAGCUAAAAUAUUCACAGUAGGAAUAUCUGUUUCUAAAGAAUUUUUCAAAGCAUGCUCUGCAAUGUCCAACAGAGGAUUGAGCAUCA
B8: 112506700_112506820_3235_3pUTR_ENSMUSG00000032727_ENSMUST00000109272|mouse|control|control (ssRNA)
RNA: GGGAGUUCUACAGUCCGACGAUCAAUAAAUACCCUCCCGUCCAGUCACUAGGACCACUACCUCCUACCUACUCUUCAGCACGACCUUGAAGCGACUCACACUUAUAAACAGCAACACAACUAGGAAAAUAAAAAAAAAAAUCACAACAGAGGAUUGAGCAUCA
B9: chrX:71549762:71549763:+_ENSMUSG00000019087_ENSMUST00000019231|mus_mus|mus_mus_mus_hu_False|28_98 (ssRNA)
RNA: GGGAGUUCUACAGUCCGACGAUCAAACCCGUGUACUCACUCUUAACAGCACAACAUCACCAGAAAACGAUAACGACAGCCAAGCAGGACAGACAGUUAAGUAGUACUUCCACACCUCCAAACUCAGGGAGCCCUAUAACCUUACAACAGAGGAUUGAGCAUCA
B10: 32740819_32743422_11525_CDS_ENSG00000115760_ENST00000421745|human|control|control (ssRNA)
RNA: GGGAGUUCUACAGUCCGACGAUCCAGCAUCAACUGUAAAAAUAAUCUUCGUAUAAACCCUGAAAUGUUCCCAGAUGUUGGAAGGUUCCCUCUUUGAGGAGAUGUCUGAAAUAGUUCACAAAGAACCUGUGCCAUCAGCUUUUGCAACAGAGGAUUGAGCAUCA
B11: chrX:71549762:71549763:+_ENSMUSG00000019087_ENSMUST00000019231|mus_mus|mus_mus_mus_hu_False|28_88 (ssRNA)
RNA: GGGAGUUCUACAGUCCGACGAUCAAACCCGUGUACUUCUUAUUGUUACAUCACCCCCACCAGAAAACGAUAACGACAGCCAAGCAGGACAGACAGUUAAGUAGUACUUCCACACCUCCAAACUCAGGGAGCCCUAUAACCUUACAACAGAGGAUUGAGCAUCA
B12: chr1:32661602:32661603:+_ENSG00000084652_ENST00000373610|hu_hu|FALSE|FALSE (ssRNA)
RNA: GGGAGUUCUACAGUCCGACGAUCCAGCAUCCCUCUUCCUUGGAAGGUCCUCAAUACAAACACUGUCAUGUGCAAAAAAAAAAGAAAAAGAAAAAAAAAAAAAAAGAAAAAGAAAUAAAGAAAAAAACACCUUCAGAAAUAAUCCAACAGAGGAUUGAGCAUCA
B13: chr3:41266445:41266446:+_ENSG00000168036_ENST00000349496|perfect_dup|FALSE|FALSE (ssRNA)
RNA: GGGAGUUCUACAGUCCGACGAUCCAUAGCAGCUCGUACCCUCUGAGCUCGAGUCAUUGCAUACUGUCCAUCAAUAUCAGCUACUUGUUCUUGAGUGAAGGACUGAGAAAAUCCCUGUUCCCACUCAUACAGGACUUGGGAGGUCAACAGAGGAUUGAGCAUCA
B14: chrX:140365796:140365797:-_ENSMUSG00000031285_ENSMUST00000033642|mus_mus|mus_mus_mus_hu_False|28_108 (ssRNA)
RNA: GGGAGUUCUACAGUCCGACGAUCCUUCUCAUUACUUAGUGCCUGCAAGGUUCUGGUUCGGUAGAAGCUACAGUGGGCGCUGUGAGUGGGGCUAGGCAACCCAUUCAUCCGUGACCCUCGCAUGUUCCUGGAUGUCUUAUCUCUCAACAGAGGAUUGAGCAUCA
B15: chr9:95013113:95013114:-_ENSG00000196305_ENST00000443024|hu_hu|hu_hu_hu_mus_False|68_98 (ssRNA)
RNA: GGGAGUUCUACAGUCCGACGAUCCUCAGUCAGAAAGGGUGUGUAGGGGGCCAUCAGUCUGCACAGAGAAAGCAGAACACUGAACAGUGUCUCCAGAGCCAUGACACAGUCUUCCACCCCACUCUCACCCUUUAACCUCCUCCUCAACAGAGGAUUGAGCAUCA

What follows are binders tested against T1, UNK ZnF1-3 (assay: nsRBNS (natural sequence RNA bind-n-seq); RBNS binding buffer (assumed for nsRBNS): 25 mM Tris pH 7.5, 150 mM KCl, 3 mM MgCl2, 0.01% Triton X-100, 500 ug/ml BSA, 20 U/ml SUPERase-In, 4 C; UNK is unkempt and MSI1 is Musashi-1; names of the RNAs are library labels; protein concentration not given here; high values mean tight binding).

Binder	binding signal
B1	0.746 enrichment R
B2	0.601 enrichment R
B3	0.457 enrichment R
B4	0.795 enrichment R
B5	0.939 enrichment R
B6	1.13 enrichment R
B7	1.19 enrichment R
B8	4.38 enrichment R
B9	1.72 enrichment R
B10	1.97 enrichment R
B11	1.85 enrichment R
B12	4.33 enrichment R
B13	0.798 enrichment R
B14	0.752 enrichment R
B15	0.959 enrichment R
